Laboratory results taken from PubChem BioAssay.

test system: Lefty1; assay: Lefty1 binders on small-molecule microarrays, primary screen, biochemical, small-molecule microarray, 635/667 nm fluorescence (AID 1139); settings: small-molecule microarray binding, fluorescence 635/667; higher = more signal

Row | SMILES | composite z-score
1 | COCCOC(=O)N1C(=O)[C@@]2(c3cc(C#CCC(C(=O)OC)C(=O)OC)ccc31)[C@H](C(N)=O)[C@H]1C(=O)O[C@H](c3ccccc3)[C@H](c3ccccc3)N1[C@@H]2c1ccc(O)cc1 | 1
2 | COc1cc(OC)c(C(O)C2C=CC3C(=O)N(c4ccccc4)C(=O)C3N2Nc2ccc(C(C)C)cc2)cc1Br (stereo not given) | -0.112
3 | C#CCN1[C@@H](Cc2ccccc2)C(=O)O[C@H](Cc2ccccc2)[C@@H]1/C=C/C1CC1 | 1.1
4 | CN(C)CCCNC(=O)[C@@H]1c2ccccc2C(=O)N(Cc2ccccc2C(F)(F)F)[C@H]1c1ccc(CO)cc1 | -0.913
5 | COc1ccc([Si](C)(C)[C@H]2[C@H](CCO)O[C@@]3(C(=O)N(Cc4ccc(NC(=O)[C@H](C)O)cc4)c4ccccc43)[C@@H]2C)cc1 | 0.568
6 | CCOC(=O)C[C@H]1[C@H](OC(=O)c2ccccc2-c2ccccc2)[C@@H](NC(=O)c2ccc3ccccc3c2)c2cc(OCCCO)ccc2N1C(=O)Cc1ccc(OC)cc1 | -0.0328
7 | COCCCN1C(=O)[C@@]2(c3ccc([N+](=O)[O-])cc3)CC(=O)N(CC34CC5CC(CC(C5)C3)C4)[C@@H]2c2ccc(CO)cc21 | 0.739
8 | C=C1C(=O)C=C2CN(C(=O)c3ccccc3)[C@@](Cc3ccc(OC)cc3)(C(=O)OC)[C@@H]12 | 0.381
9 | C=CCNC(=O)[C@H]1[C@@H]2C(=O)O[C@@H](c3ccccc3)[C@@H](c3ccccc3)N2[C@@H](c2ccc(OCCO)cc2)[C@]12C(=O)Nc1ccccc12 | -0.0965
10 | COCCOC(=O)N1C(=O)[C@@]2(c3ccccc31)[C@H](c1ccc(O)cc1)N1[C@H](c3ccccc3)[C@H](c3ccccc3)OC(=O)[C@H]1[C@@H]2C(=O)N1CCCCCCC1 | 1.72
